The text below walks through data of PubChem BioAssay.

Assay [1] can be described thus: stimulators of nuclear beta-catenin in C2C12, primary screen, imaging, WNT3A-conditioned medium, mouse C2C12, NPC library (AID 1117326; in the data active means nuclear beta-catenin stimulation mostly above about 4.2%, no sharp cut-off; inactive means mostly below about 10%). The conditions noted are these: stronger effect = higher value.
The nature of assay [2]: stimulators of insulin release from INS-1E, primary screen, cell-based, 5 mM glucose, NPC library (AID 1117329;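 active means compound raises insulin release from rat beta cells at 5 mM glucose, no numeric limit stated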). Conditions: rat INS-1E insulin secretion, at 10 µM, stronger effect = higher value.
Assay [3] is described as follows: growth inhibition of GSK3B-pretreated HCT116 cells – cell-based, CellTiter-Glo, 0.2 to 20 µM (AID 1117336;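 active means compounds lowering colon cancer cell viability after pretreatment blocking the GSK3B kinase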). The conditions noted are these: HCT116 viability after GSK3B inhibitor, at 20 µM, stronger effect = higher value. On the technique in general: Cellular ATP, detected with luciferase, serves as a proxy for viable cell number.
The nature of assay [4]: inhibition of endothelial tube formation, primary screen, imaging, VEGF stimulated, CD31 staining, tube area, NPC library (AID 1117340;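 active means compound that reduces growth-factor-driven endothelial tube area in a mixed cell culture, no cutoff stated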). The conditions noted are these: VEGF-stimulated ADSC/ECFC co-culture, at 10 µM, stronger effect = higher value.
A short description of assay [5]: glucagon-like peptide 1 release enhancers, primary assay, NCI-H716 cell line, NPC library (AID 1117341;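 active means compound raises GLP1 secretion from the human gut endocrine cells, with no numeric limit stated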). Conditions: NCI-H716 cells, at 10 µM, stronger effect = higher value.
Assay [6] can be described thus: HCT116 colon cancer cell growth inhibition, primary screen, CellTiter-Glo luminescence, NPC library (AID 1117342;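 active means compounds that lower survival of HCT116 colon cancer cells in the luminescence readout, no numeric limit stated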). Conditions: at 20 µM (top of the series).
Assay [7] in a line: CellTiter-Glo luminescent readout of SW480 viability loss, NPC library primary (AID 1117343;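 active means compounds that lower viability of the colon cancer cells in the luminescence readout, with no numeric limit stated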). The conditions noted are these: CellTiter-Glo luminescence; at 20 µM (top of the series) unless noted.
The nature of assay [8]: decreased DLD-1 cellular survival, CellTiter-Glo luminescent readout, NPC compound collection, primary HTS (AID 1117346;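 active means compounds that lower survival of DLD-1 colon cancer cells in the luminescence readout, no cutoff given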). Conditions: DLD-1 viability, CellTiter-Glo luminescence; at 20 µM (top of the series).
Assay [9] in a line: sensitizers of A549 cells to miR-34 induction, primary screen, imaging, A549 dox-inducible miR-34, nuclei and caspase counts (AID 1347080). Conditions: A549 miR-34 inducible, Hoechst nuclei count, 48 h.
Assay [10] is described as follows: liver-stage malaria parasite growth inhibition, primary screen, cell-based, HepG2, luciferase luminescence, HepG2 viability (AID 624349; in the data active means parasite load remaining mostly below about 12%, no sharp cut-off; inactive means mostly above about 10%;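 further: 100% = mean of DMSO negative control wells on the same plate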). The conditions noted are these: P. berghei liver stage in HepG2, luciferase luminescence, concentration not given here; parasite load remaining: stronger effect = lower value; viability: measured here: HepG2 viability without parasites.

A short description of assay [11]: phospholipid biosynthesis inhibitors in animal cells, primary screen, cell-based, LOPAC library, screen 4 (AID 1347384; call rule not given here). The conditions noted are these: phospholipid biosynthesis inhibition screen, at 10 µM.
A short description of assay [12]: survival rescue of mitochondrial mutant cells in low glucose, primary screen, MELAS cybrids, Rieske KO mouse fibroblasts, CellTiter-Glo (AID 1508586;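 active means mean z-score across replicates of 1.96 or higher in either the MELAS or the Rieske mutant cell line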;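 further: z relative to plate mean and SD of compound and empty wells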).
The nature of assay [13]: viability rescue of complex I mutant cybrids, primary screen, cell-based, galactose medium, ATP luminescence (AID 1645843;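 active means z-score of at least 1.8 in each of two replicates, scored against plate mean and spread of sample wells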;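 further: positive z means more ATP and so rescue of galactose-driven cybrid death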). Conditions: complex I mutant cybrid cells, 72 h, stronger effect = higher value.
Assay [14] concerns Hepatitis C virus NS3 helicase. The experiment in a line: HCV NS3 helicase inhibitors, primary screen, biochemical, fluorescence polarization, LOPAC1280 library (AID 687035; in the data active means inhibition above about 37%). Conditions: Purified HCV NS3 helicase, Cy5-dT15 ssDNA binding fluorescence polarization; stronger effect = higher value; concentration not given here. On the technique in general: Polarisation of emitted light reports the rotation of a fluorescent probe.

Assay [15] can be described thus: Cy5 fluorescence quenching or enhancement artefacts, artefact control for HCV NS3 helicase inhibitor project, biochemical, LOPAC1280 (AID 687037; call rule not given here). The conditions noted are these: Cy5-DNA-NS3h complex fluorescence interference counterscreen. (In general: The purpose of a counterscreen is to sort out artefacts and off-target activity.)
The mark [16] stands for this setting: stronger effect = lower value, cell number ratio, induced over uninduced.
Setting [17] is: measured here: relative caspase fold change +Dox/-Dox.
Where [18] appears, read: measured here: total cells with miR-34 induction, stronger effect = lower value.
Where [19] appears, read: measured here: total cells without miR-34 induction.
[20] abbreviates: MELAS cybrid survival, CellTiter-Glo 48 h, stronger effect = higher value.
Where [21] appears, read: Rieske KO mouse fibroblast survival, CellTiter-Glo 72 h.

The structures appear in SMILES notation. “And” between values parts separate entries of the source, which are not always exact repeats. Identical values can stand only once. The source made the active and inactive calls.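 How the source made its calls, unless noted: active means compounds whose cell count with miR-34 switched on is under 0.7 times the count with it off; inactive means the rest.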

As for `CCCCCCCCCCCCCCCCNc1ccc(C(=O)O)cc1`, the nuclear beta-catenin stimulation in assay [1] (at 10 µM) is 11.3% (inactive); in assay [1] (stimulation, at 2 µM) it was 1.2%. In addition, the insulin secretion stimulation in assay [2] was 4.2% (inactive). Also, in [3], the viability decrease is 68.9% (active). Moreover, the tube area decrease in assay [4] was 109% (active). Besides, the GLP1 secretion stimulation in [5] is -2.9% (inactive). In addition, the inhibition of viability in assay [6] is 45% (inactive). Also, the figures for the viability decrease (inhibition) in [7] and in [8] were 72.6% (active) and 61.9% (active), respectively. Besides, the fold change was 0.865 (inactive) in assay [9] (setting [16]) and 0.501 in [9] (setting [17]). The cell count was found to be 4330 in assay [9] (setting [18]) and 5010 in assay [9] (setting [19]).

Consider `CCCCc1ncc(/C=C(\Cc2cccs2)C(=O)O)n1Cc1ccc(C(=O)O)cc1`, for which the parasite load remaining in [10] was 50.8% (inactive). Also, in [10], the viability came out at 110%. The nuclear beta-catenin stimulation in assay [1] (at 10 µM) was 0.4% (inactive); in [1] (stimulation, at 2 µM), 12.2%. The insulin secretion stimulation in assay [2] is 2.05% (inactive). In addition, the viability decrease in assay [3] was 9.7% (inactive). Moreover, the tube area decrease in assay [4] was -11.7% (inactive). The GLP1 secretion stimulation in [5] was -2.1% (inactive). Moreover, in [6], the inhibition of viability was 0% (inactive). The viability decrease (inhibition) in assay [7] was -13.7% (inactive); in [8], -4.6% (inactive). Also, the fold change in assay [9] (setting [16]) was 1.04 (inactive) and 0.815 (inactive); in assay [9] (setting [17]), 0.751 and 0.591. Moreover, the cell count is 10200 and 8890 in [9] (setting [18]); 9790 and 10900 in assay [9] (setting [19]). Further, the call in assay [11] was inactive. Further, the z-score in assay [12] (setting [20]) was 0.334 (inactive); in assay [12] (setting [21]) it was -0.876; in assay [13] it was 0.525 (inactive) and 0.34 (inactive).

Take `CCC(=O)c1ccc2c(c1)N(CCCN(C)C)c1ccccc1S2`: the inhibition in [14] was -4% (inactive). Further, the fluorescence ratio (interference) in assay [15] was 0.9 (inactive). The nuclear beta-catenin stimulation is 0.3% (inactive) in [1] (at 10 µM) and -0.2% in assay [1] (stimulation, at 2 µM). In addition, the insulin secretion stimulation in assay [2] was 33.8% (active). In addition, the viability decrease in [3] was 24.5% (inactive). In addition, in [4], the tube area decrease was 48.9% (active). Moreover, the GLP1 secretion stimulation in assay [5] was -2.4% (inactive). Further, the inhibition of viability in assay [6] was 46.9% (inactive). In addition, the results for the viability decrease (inhibition) in assay [7] and in assay [8] were 65.1% (active) and 20.4% (inactive), respectively. For the same compound, the fold change was 0.872 (inactive) in assay [9] (setting [16]) and 0.831 in assay [9] (setting [17]). Further, the cell count in assay [9] (setting [18]) was determined as 1900; in assay [9] (setting [19]) it was 2180. The call in assay [11] was inactive. In assay [13], the z-score is -1.19 (inactive).

For the compound `OCCN1CCN(CCCN2c3ccccc3C=Cc3ccccc32)CC1`, the inhibition in assay [14] was -5% (inactive). For the same compound, in [15], the fluorescence ratio (interference) was 1 (inactive). Further, the nuclear beta-catenin stimulation in [1] (at 10 µM) was -0.5% (inactive); in [1] (stimulation, at 2 µM), 1.3%. Also, in assay [2], the insulin secretion stimulation is 13.8% (inactive). Besides, the viability decrease in assay [3] is 5.9% (inactive). Moreover, the tube area decrease in assay [4] is 15% (inactive). The GLP1 secretion stimulation in assay [5] is 2% (inactive). Also, the inhibition of viability in assay [6] was 56.9% (active). The results for the viability decrease (inhibition) in assay [7] and in assay [8] were 80.2% (active) and 37.9% (inactive), respectively. For the same compound, the results for the fold change in [9] (setting [16]) and in [9] (setting [17]) were 1 (inactive) and 2.29, respectively. Besides, the cell count in assay [9] (setting [18]) worked out at 8600; in assay [9] (setting [19]) it was 8590. Moreover, in [11], the result was inactive. In addition, the figures for the z-score in assay [12] (setting [20]), in assay [12] (setting [21]) and in [13] were -0.305 (inactive), -0.132 and -0.685 (inactive), respectively.

Regarding `COC(=O)C(c1ccccc1Cl)N1CCc2sccc2C1` (stereo not drawn), the nuclear beta-catenin stimulation in assay [1] (at 10 µM) is 0.3% (inactive); in [1] (stimulation, at 2 µM) it was -0.7%. For the same compound, the insulin secretion stimulation in assay [2] was 1.9% (inactive). In [3], the viability decrease is 30.5% (inactive). For the same compound, in [4], the tube area decrease is 1.2% (inactive). Further, the GLP1 secretion stimulation in [5] was 3.9% (inactive). Moreover, in [6], the inhibition of viability is 52.7% (active). In addition, the figures for the viability decrease (inhibition) in [7] and in assay [8] were 18.6% (inactive) and 48.7% (inactive), respectively. Further, the fold change is 0.927 (inactive) in assay [9] (setting [16]) and 0.912 in assay [9] (setting [17]). Besides, the cell count was determined as 7680 in assay [9] (setting [18]) and 8290 in [9] (setting [19]). For the same compound, the z-score was -0.416 (inactive) in assay [12] (setting [20]) and 0.984 in assay [12] (setting [21]).

What is called viability is a read-out of living cells in per cent, often relative to untreated cells. The term inhibition denotes the change of the read-out against control, counted positive when it falls.
